# KDM5B inh: KDM5B demethylase inhibition. Potency, µM (highest dose often 57.7 µM), actives largely listed as inhibitors. KDM5B demethylase, FDH-coupled NADH fluorescence (FDH is formaldehyde dehydrogenase). 220,000 compounds, 2.6% hits. Q9UGL1; active = well fitted inhibition curve with a large enough effect; also: 0% is about no effect; nearly all actives have a fitted effect of over 70% in size
#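 Here, H3K4me3 peptide (12.5 µM in substrate mix) is demethylated by KDM5BΔAP, 200 nM final, after 10 min compound exposure. Formaldehyde product is coupled through FDH (0.25 U/mL in mix) to NADH fluorescence; 30-min ΔRFU feeds dose-response curves.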
# Starred values were filed as active, the others as inactive; i = inactive. Only a selection was taken, and hits are over-represented in it overall. Potency is read from the fitted curve at half-maximal effect.
SMILES,KDM5B inh
CCCNC(=O)N1CCCCCC1CN1CCCC1 (centres undefined),25µM*
Cc1cccc(C)c1NC(=O)C1CCCN(c2cnc3ccccc3n2)C1 (centres undefined),i
c1ccc(CN2Cc3[nH]cnc3C[C@H]2c2nc(-c3ccncc3)no2)cc1,i
CCn1ncc(N2CCC(NC(=O)Cc3ccc(OC)cc3)CC2)cc1=O,i
CCOC(=O)C1CCN([C@H]2CS(=O)(=O)C[C@@H]2S(=O)(=O)c2ccccc2)CC1,i
O=C(OCc1ccc(Cl)cc1)c1ccc(N2CCOCC2)nc1,i
CC(=O)c1ccc(NC(=O)Cn2c(-c3ccc(F)cc3)nc(C)cc2=O)cc1,i
Cc1ccccc1NCc1cc2ccccc2[nH]c1=O,i
Cc1ccccc1Nc1nc(CSc2nnc3n2CCCCC3)cs1,i
Cc1ccc(CNC(=O)CC(C)S(=O)(=O)c2cc3c(cc2C)NC(=O)CO3)cc1 (centres undefined),i
COCc1cn(C[C@H]2C[C@@H](NCc3cccnc3)[C@H](O)[C@@H]2O)nn1,35µM*
Cc1cc(C)c(CNC(=O)c2cc(-c3ccccc3C)cc3c2OCCN3C(C)C)c(=O)[nH]1,32µM*
O=C(/C=C/c1cccs1)OC1CCCCC1=O (centres undefined),i
CCNC(=O)N1CCCCCC1CN1CCC(C)CC1 (centres undefined),i
OCc1cccc(-c2ccc3ncc(Nc4ccccc4Cl)n3n2)c1,i
O=C(NCCc1ccc(C(F)(F)F)cc1)c1cccnc1,i
CCC(=O)N(CCC1(CCC(C)C)CCOC(C)(C)C1)Cc1ccccc1 (centres undefined),i
CNS(=O)(=O)Cc1cccc(CNC(=O)c2cccc(F)c2)c1,i
Cc1cnc(CCNC(=O)C2CCOCC2)n1C1CCCCCCC1,i
CSc1cccc(NC(=O)Cc2ccc(Cl)cc2)c1,i
COc1ccc(CN2CCc3nc(C)nc(-c4ccc(OC)cc4)c3CC2)cc1,i
O=C(CSc1nnnn1C1CC1)N1CCN(S(=O)(=O)c2cccc(C(F)(F)F)c2)CC1,i
NC(=O)N1CCCC(C(=O)NCCc2noc(-c3ccccc3)n2)C1 (centres undefined),i
O=C(C1CCCN1c1nc2ncccc2o1)N1CCN(c2ncccn2)CC1 (centres undefined),14µM*
COc1ccc(S(=O)(=O)Nc2ccc(Cl)c(S(=O)(=O)N3CCOCC3)c2)cc1,i
SMILES,KDM5B inh
O=C(NC1CCS(=O)(=O)C1)c1cc(-c2ccco2)on1 (centres undefined),i
Cc1cc(C)cc(NC(=O)CCNC(=O)C2CCCC2)c1,i
O=C(c1ccc2oc(-c3ccc(C(F)(F)F)cc3)nc2c1)N1CCOCC1,i
COc1cc(-c2cnc3n[nH]c(-c4ccccc4)c3n2)ccn1,8.9µM*
Cc1nnc([C@@H]2CC(F)(F)CN2C(=O)c2ccoc2C)o1,i
CC(NC(=O)C1CC1)c1cccnc1 (centres undefined),i
COc1ccc(NC(=O)N2Cc3[nH]cnc3C[C@H]2c2nc(-c3ccc(F)c(Cl)c3)no2)cc1,i
CCc1n[nH]c(CC2CCN(C(=O)Nc3ccc4c(c3)OCCO4)CC2)n1,22µM*
Cc1ccc(C(=O)NCCC(=O)N2CCCC2)c(C)c1,i
O=C1NCc2ccccc2CC12CCN(Cc1ccc(Oc3ccccc3)cc1)C2 (centres undefined),i
Nc1c(C(=O)c2ccc(F)cc2)sc2nc3c(cc12)CN(Cc1ccccc1)CC3,i
O=c1oc2ccccc2c(NC2CCCC2)c1NS(=O)(=O)c1ccccc1Cl,i
Cc1ccc(C(=O)NC(NC(=O)c2ccccc2)C(Cl)Cl)cc1 (centres undefined),i
COc1ccccc1NC(=O)COC(=O)c1nn(C)c(=O)c2ccccc12,i
Cc1ccc(C)c(C(O)Cn2ccn3nc(-c4cccs4)cc3c2=O)c1 (centres undefined),20µM*
O=C1CN(C(=O)Cn2ccc3c(Br)cccc32)CCN1,i
O=C(CC1CCCCC1)NC(Cc1ccccc1)C(=O)N1CCN(c2ccccn2)CC1 (centres undefined),22µM*
O=C(Nc1cccc(F)c1)c1cnc2c(c1)N(C(=O)CCc1ccccc1)CCC2,i
Oc1ccc(-c2nc(C3CC3)nc3c2CN(Cc2ccsc2)CC3)cc1,i
c1ccc2oc(CN3Cc4[nH]cnc4C[C@H]3c3nc(-c4ccc5c(c4)OCO5)no3)cc2c1,35µM*
CCOc1ccc(C(=O)NC2CCN(c3cc(-c4ccc(F)cc4)[nH]n3)CC2)cc1OCC,i
CC(Sc1ccc(F)cc1)C(=O)NC1(C#N)CCCCC1 (centres undefined),i
C=CCNC(=O)C(NC(=O)c1cccc(OC)c1)C1CCN(C(=O)c2ccc(F)cc2)CC1 (centres undefined),i
CC(O)CNC(=O)C1CCN(Cc2nnnn2-c2ccccc2)CC1 (centres undefined),i
O=C(CCc1cccnc1)NCc1ccc(C(F)(F)F)cc1,i
SMILES,KDM5B inh
Cc1ccc(S(=O)(=O)N2CCN(C3CCN(Cc4ccccn4)C3=O)CC2)cc1F (centres undefined),i
COc1cccc(Nc2ncc(-c3ccccc3)c3c2OCC3)c1,20µM*
COc1cccc(C(=O)NCc2nnc3c(-c4nc(C)no4)cccn23)c1,28µM*
CC1CCN(S(=O)(=O)NCc2ccccc2Cn2cccn2)CC1,i
COc1ccc(-c2cc(C(=O)O)c3cc(C)cc(C)c3n2)c(OC)c1,i
Cc1ncoc1C(=O)N1CCC2(CCCN(C3CCOCC3)C2=O)C1 (centres undefined),i
Cc1ccc(C)c(C(=O)COC(=O)c2ccc3ccccc3n2)c1,i
COC(=O)c1ccccc1-c1ccc(/C=C(/C#N)c2nc3ccc(C)cc3[nH]2)o1,i
Cc1cc(C)c(CNC(=O)c2cc(Nc3ccccc3)cc3ncn(C)c23)c(=O)[nH]1,i
O=C(NCc1ccc(F)cc1)c1cc2cc(Cl)ccc2[nH]1,i
COc1ccccc1-c1nnc(SC(C(=O)N2CCCC2)c2ccccc2)n1C (centres undefined),i
COc1cccc(C(C)N(C)Cc2nc(COc3ccccc3)no2)c1 (centres undefined),i
COc1cccc(Cl)c1NC(=O)N1CCc2c([nH]c3ccccc23)C1C(F)(F)F (centres undefined),i
CC(NC(=O)c1ccc(C(C)(C)C)cc1)C(=O)N1CCC2(CC1)NCCc1[nH]cnc12 (centres undefined),i
O=C(CSc1ncnc2cc(-c3ccc(F)cc3)sc12)NC1CCCC1,i
CC(NCc1ccc(-c2ccc(F)cc2)o1)c1ccccc1 (centres undefined),i
CN(C)[C@@H]1CN(C2CCCCCC2)CC[C@@H]1CO,i
COCCn1c(=O)n([C@H]2CCCN(S(=O)(=O)c3cccc(OC)c3)C2)c2ncccc21,i
Cc1cc(NC(=O)CNc2cc(S(=O)(=O)N3CCOCC3)ccc2Oc2ccc(F)cc2)no1,i
Cn1nnnc1C1CCCN(C(=O)c2ccccc2)C1 (centres undefined),i
O=C(O)C1(c2ccc(Cl)cc2)CCCC1,i
Cc1cn2nnc(C(=O)NCc3ccc4c(c3)OCO4)c2c(=O)[nH]1,i
Nc1nc(CC(=O)N[C@H](c2ccccn2)C2CC(O)C2)cc(=O)[nH]1 (some centres undefined),i
COc1ccccc1C(NC(=O)c1csc(-c2ccco2)n1)c1nccn1C (centres undefined),i

# Screening results from PubChem.
